# B1: unnamed (peptide)
# chain: FLIKFTPKFPQSIDH
# Legend:
# Assay in all cases: SPOT peptide array binding signal intensity (averaged, normalized) (arbitrary units (background-subtracted, floor 0; scale differs between SH3 domains)); higher = stronger binding of the SH3 domain to the peptide
# [1] = biological target: AgAbp1
# In short: (§1)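 To measure binding, SH3 domains from four yeast species were fused to GST, expressed in E. coli BL21(DE3) and purified on glutathione Sepharose. Each domain was incubated at 10 μg/ml overnight at 4°C on cellulose membranes with synthetic 15-mer peptides whose cysteines were replaced by serines. Anti-GST antibody, an HRP anti-mouse secondary and luminol were used for detection, and images were quantified with Genespotter. Reported binding signal is normalized, background-subtracted spot intensity averaged over replicates, in arbitrary units that differ between domains.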
# [2] = biological target: AgBbc1
# In short: as §1
# [3] = biological target: AgBem1-D1
# In short: as §1
# [4] = biological target: AgBzz1-D1
# In short: as §1
# [5] = biological target: AgBzz1-D2
# In short: as §1
# [6] = biological target: AgCyk3
# In short: as §1
# [7] = biological target: AgFus1
# In short: as §1
# [8] = biological target: AgHof1
# In short: as §1
# [9] = biological target: AgHse1
# In short: as §1
# [10] = biological target: AgLsb1
# In short: as §1
# [11] = biological target: AgLsb4
# In short: as §1
# [12] = biological target: AgMyo5
# In short: as §1
# [13] = biological target: AgNbp2
# In short: as §1
# [14] = biological target: AgRvs167
# In short: as §1
# [15] = biological target: AgSho1
# In short: as §1
# [16] = biological target: AgSla1-D1-D2
# In short: as §1
# [17] = biological target: AgSla1-D3
# In short: as §1
# [18] = biological target: CaAbp1-D1
# In short: as §1
# [19] = biological target: CaAbp1-D2
# In short: as §1
# [20] = biological target: CaBbc1
# In short: as §1
# [21] = biological target: CaBem1-D1
# In short: as §1
# [22] = biological target: CaBzz1-D1
# In short: as §1
# [23] = biological target: CaBzz1-D2
# In short: as §1
# [24] = biological target: CaCyk3
# In short: as §1
# [25] = biological target: CaFus1
# In short: as §1
# [26] = biological target: CaHof1
# In short: as §1
# [27] = biological target: CaHse1
# In short: as §1
# [28] = biological target: CaLsb1
# In short: as §1
# [29] = biological target: CaLsb4
# In short: as §1
# [30] = biological target: CaMyo5
# In short: as §1
# [31] = biological target: CaNbp2
# In short: as §1
# [32] = biological target: CaRvs167
# In short: as §1
# [33] = biological target: CaRvs167-3
# In short: as §1
# [34] = biological target: CaSho1
# In short: as §1
# [35] = biological target: CaSla1-D1-D2
# In short: as §1
# [36] = biological target: CaSla1-D3
# In short: as §1
# [37] = biological target: ScAbp1
# In short: as §1
# [38] = biological target: ScBbc1
# In short: as §1
# [39] = biological target: ScBem1-D1
# In short: as §1
# [40] = biological target: ScBzz1-D1
# In short: as §1
# [41] = biological target: ScBzz1-D2
# In short: as §1
# [42] = biological target: ScCyk3
# In short: as §1
# [43] = biological target: ScFus1
# In short: as §1
# [44] = biological target: ScHof1
# In short: as §1
# [45] = biological target: ScHse1
# In short: as §1
# [46] = biological target: ScLsb1
# In short: as §1
# [47] = biological target: ScLsb2
# In short: as §1
# [48] = biological target: ScLsb3
# In short: as §1
# [49] = biological target: ScLsb4
# In short: as §1
# [50] = biological target: ScMyo3
# In short: as §1
# [51] = biological target: ScMyo5
# In short: as §1
# [52] = biological target: ScNbp2
# In short: as §1
# [53] = biological target: ScPex13
# In short: as §1
# [54] = biological target: ScRvs167
# In short: as §1
# [55] = biological target: ScSho1
# In short: as §1
# [56] = biological target: ScSla1-D1-D2
# In short: as §1
# [57] = biological target: ScSla1-D3
# In short: as §1
# [58] = biological target: SpAbp1-D1
# In short: as §1
# [59] = biological target: SpBbc1
# In short: as §1
# [60] = biological target: SpBzz1-D1
# In short: as §1
# [61] = biological target: SpBzz1-D2
# In short: as §1
# [62] = biological target: SpCyk3
# In short: as §1
# [63] = biological target: SpHof1
# In short: as §1
# [64] = biological target: SpHof1-2
# In short: as §1
# [65] = biological target: SpHof1-3
# In short: as §1
# [66] = biological target: SpHse1
# In short: as §1
# [67] = biological target: SpLsb1
# In short: as §1
# [68] = biological target: SpLsb4
# In short: as §1
# [69] = biological target: SpMyo1
# In short: as §1
# [70] = biological target: SpNbp2
# In short: as §1
# [71] = biological target: SpPex13
# In short: as §1
# [72] = biological target: SpRvs167
# In short: as §1
# [73] = biological target: SpSla1-D1-D2
# In short: as §1
# [74] = biological target: SpSla1-D3
# In short: as §1
binder,measurement,setting,value
B1,SPOT peptide array binding signal intensity,[1],11
same,SPOT peptide array binding signal intensity,[2],89.8
same,SPOT peptide array binding signal intensity,[3],681
same,SPOT peptide array binding signal intensity,[4],120
same,SPOT peptide array binding signal intensity,[5],229
same,SPOT peptide array binding signal intensity,[6],165
same,SPOT peptide array binding signal intensity,[7],1690
same,SPOT peptide array binding signal intensity,[8],45
same,SPOT peptide array binding signal intensity,[9],1660
same,SPOT peptide array binding signal intensity,[10],2.5
same,SPOT peptide array binding signal intensity,[11],1180
same,SPOT peptide array binding signal intensity,[12],1.5
same,SPOT peptide array binding signal intensity,[13],669
same,SPOT peptide array binding signal intensity,[14],15
same,SPOT peptide array binding signal intensity,[15],814
same,SPOT peptide array binding signal intensity,[16],524
same,SPOT peptide array binding signal intensity,[17],33.8
same,SPOT peptide array binding signal intensity,[18],172
same,SPOT peptide array binding signal intensity,[19],120
same,SPOT peptide array binding signal intensity,[20],75
same,SPOT peptide array binding signal intensity,[21],103
same,SPOT peptide array binding signal intensity,[22],819
same,SPOT peptide array binding signal intensity,[23],281
same,SPOT peptide array binding signal intensity,[24],136
same,SPOT peptide array binding signal intensity,[25],3550
same,SPOT peptide array binding signal intensity,[26],6.5
same,SPOT peptide array binding signal intensity,[27],588
same,SPOT peptide array binding signal intensity,[28],10
same,SPOT peptide array binding signal intensity,[29],299
same,SPOT peptide array binding signal intensity,[30],94
same,SPOT peptide array binding signal intensity,[31],1020
same,SPOT peptide array binding signal intensity,[32],651
same,SPOT peptide array binding signal intensity,[33],2160
same,SPOT peptide array binding signal intensity,[34],2110
same,SPOT peptide array binding signal intensity,[35],43
same,SPOT peptide array binding signal intensity,[36],585
same,SPOT peptide array binding signal intensity,[37],7
same,SPOT peptide array binding signal intensity,[38],5.5
same,SPOT peptide array binding signal intensity,[39],47.5
same,SPOT peptide array binding signal intensity,[40],224
same,SPOT peptide array binding signal intensity,[41],611
same,SPOT peptide array binding signal intensity,[42],145
same,SPOT peptide array binding signal intensity,[43],1850
same,SPOT peptide array binding signal intensity,[44],3.25
same,SPOT peptide array binding signal intensity,[45],2710
same,SPOT peptide array binding signal intensity,[46],1
same,SPOT peptide array binding signal intensity,[47],9
same,SPOT peptide array binding signal intensity,[48],706
same,SPOT peptide array binding signal intensity,[49],80
same,SPOT peptide array binding signal intensity,[50],15.5
same,SPOT peptide array binding signal intensity,[51],14
same,SPOT peptide array binding signal intensity,[52],715
same,SPOT peptide array binding signal intensity,[53],86.5
same,SPOT peptide array binding signal intensity,[54],47
same,SPOT peptide array binding signal intensity,[55],2000
same,SPOT peptide array binding signal intensity,[56],322
same,SPOT peptide array binding signal intensity,[57],232
same,SPOT peptide array binding signal intensity,[58],50.5
same,SPOT peptide array binding signal intensity,[59],27
same,SPOT peptide array binding signal intensity,[60],1440
same,SPOT peptide array binding signal intensity,[61],17.8
same,SPOT peptide array binding signal intensity,[62],48.5
same,SPOT peptide array binding signal intensity,[63],662
same,SPOT peptide array binding signal intensity,[64],126
same,SPOT peptide array binding signal intensity,[65],1580
same,SPOT peptide array binding signal intensity,[66],1950
same,SPOT peptide array binding signal intensity,[67],11.5
same,SPOT peptide array binding signal intensity,[68],610
same,SPOT peptide array binding signal intensity,[69],75
same,SPOT peptide array binding signal intensity,[70],1010
same,SPOT peptide array binding signal intensity,[71],309
same,SPOT peptide array binding signal intensity,[72],49.8
same,SPOT peptide array binding signal intensity,[73],4
same,SPOT peptide array binding signal intensity,[74],172

# Reference: the supplement of paper PMC4466140
